The list is not random: actives were taken first. Their share in the collection is about 7.4%.
ELG1 genotox – induces genotoxicity in HEK293T cells with luciferase-tagged ELG1 | Potency, µM (series often up to 46 µM), usual class: activators | hit rate 1.3% among 330,000 | HEK293T ELG1-luciferase reporter, luminescence, 16 h; also: nearly all actives have a fitted effect of over 60% in size
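Genotoxicity was scored as increased ELG1-luciferase reporter signal, measured by ONE-Glo luminescence (30 min, room temperature). Compound or vehicle exposure of the HEK293T reporter cells lasted 16 hr at 37°C.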
Rab9 promoter act – Rab9 promoter activation; hit rate 2.8% among 320,000; Huh7 Rab9 promoter-luciferase reporter, luminescence, 24 h; Potency, µM (titrated, usually from 9.22 µM), most hits filed as activators; also: nearly all actives have a fitted effect of over 60% in size
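Luminescence from Amplite-detected luciferase (10 minutes, ambient) reports Rab9 promoter activation. Before that, stable Rab9-luciferase Huh7 cells (1500/well, reduced-serum OP-MEM I plus 10% FBS) were exposed to compound for 24 hours at 37C.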
FLuc counter – firefly luciferase modulation, counter-screen for miR-21 project; hit rate 6.9% among 360,000; Potency, µM (top dose mostly 57.5 µM), usual class: inhibitors; purified FLuc, Km substrates, luminescence inhibition; P08659; also: nearly all actives have a fitted effect of over 55% in size
Target sequence (P08659 whole entry, looked up): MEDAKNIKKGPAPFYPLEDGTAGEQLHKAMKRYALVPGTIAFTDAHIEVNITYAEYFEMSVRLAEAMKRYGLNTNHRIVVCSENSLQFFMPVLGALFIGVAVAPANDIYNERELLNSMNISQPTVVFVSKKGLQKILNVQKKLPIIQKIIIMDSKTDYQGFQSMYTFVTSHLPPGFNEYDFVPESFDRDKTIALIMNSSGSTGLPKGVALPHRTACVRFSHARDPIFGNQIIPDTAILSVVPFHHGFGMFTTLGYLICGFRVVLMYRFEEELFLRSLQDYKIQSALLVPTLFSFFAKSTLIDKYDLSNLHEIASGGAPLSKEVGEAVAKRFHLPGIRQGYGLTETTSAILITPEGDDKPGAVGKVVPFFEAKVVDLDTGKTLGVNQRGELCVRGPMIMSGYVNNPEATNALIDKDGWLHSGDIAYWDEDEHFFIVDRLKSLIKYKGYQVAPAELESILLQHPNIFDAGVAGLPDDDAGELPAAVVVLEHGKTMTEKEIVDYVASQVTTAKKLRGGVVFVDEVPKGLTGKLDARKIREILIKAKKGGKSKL
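Biochemical qHTS of compounds, final roughly 60 µM downward over six points, against 10 nM purified firefly luciferase using Km concentrations of substrates (10 uM D-luciferin, 10 uM ATP) in Tris acetate pH 7.5 buffer; luminescence output.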
NPC1 promoter act – NPC1 promoter activation. Huh7 NPC1 promoter luciferase reporter, 24 h. Potency, µM (doses to about 9.22 µM), hits mostly activators. hit rate 2.4% among 320,000. AID 485313; also: nearly all actives have a fitted effect of over 60% in size
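Luciferase expression driven by the NPC1 promoter was measured in stably transfected Huh7 cells after a 24 h compound incubation, using a luciferase reagent and a luminescence read.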
SMN2 splice up – enhancers of SMN2 splice variant expression; HEK293 SMN2-luciferase splicing reporter, luminescence, 30-36 h; Potency, µM (top dose mostly 46.1 µM), hits mostly activators; hit rate 2.8% among 210,000; AID 1458; also: nearly all actives have a fitted effect of over 55% in size
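qHTS luciferase splicing reporter: luminescence rises when SMN2 exon 7 is included in transfected HEK293 cells. Compound exposure lasted 30-36 h at 37C, with 4.5 mM final sodium butyrate as control, followed by a ONE-Glo read.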
A number is an active result; [ ] = another dose, or the depositor's remark. Calls follow the shape of the dose curve; as a rule, active = well fitted curve in the direction sought with a large enough effect; inconclusive = small, poorly fitted or top-dose-only effect, or another doubt; inactive = no such curve, though single readings can be large; an effect the other way counts as inactive or inconclusive.

`CNC(=O)c1ccc(-c2ccc(Cl)c(Cl)c2)s1` gave ELG1 genotox inconclusive, Rab9 promoter act inconclusive, FLuc counter inconclusive, NPC1 promoter act inactive and SMN2 splice up inactive.
`Cn1c(O)c(N=Nc2ccccc2[N+](=O)[O-])c2ccccc21` gave ELG1 genotox inconclusive, Rab9 promoter act inconclusive, FLuc counter inconclusive and NPC1 promoter act 3.55µM.
For CN(CC(CC(=O)Nc1nncs1)c1ccccc1)S(=O)(=O)c1ccc(Br)cc1 (stereo not drawn) the results were ELG1 genotox inactive, Rab9 promoter act inactive, FLuc counter inactive, NPC1 promoter act inactive and SMN2 splice up inactive.
Screening COc1ccc(CCC(=O)Nc2ccc(-c3noc(-c4ccc(OC)c(OC)c4)n3)cc2)cc1 returned ELG1 genotox inconclusive, Rab9 promoter act inconclusive, FLuc counter inactive, NPC1 promoter act inconclusive and SMN2 splice up 11.2µM.
O=c1c(-c2cc3ccccc3o2)[n+]([O-])c2ccccc2n1OCc1ccccn1 was read as ELG1 genotox inconclusive, Rab9 promoter act inconclusive, FLuc counter 12µM, NPC1 promoter act inconclusive and SMN2 splice up inconclusive.
COC(=O)c1oc2ccc(Cl)cc2c1N was read as ELG1 genotox inactive, Rab9 promoter act inactive, FLuc counter inactive[2.3 µM], NPC1 promoter act inactive and SMN2 splice up inconclusive.
For O=C(O)c1cc(-c2ccc(/C=N/N3C(=O)C4C5C=CC(CC5)C4C3=O)o2)ccc1Cl (stereo not drawn) the results were ELG1 genotox inactive, Rab9 promoter act inactive, FLuc counter 19µM and NPC1 promoter act inactive.
For CN(C)S(=O)(=O)c1ccc(C(=O)Nc2ccc3c(c2)CCC3)cc1 the results were ELG1 genotox inactive, Rab9 promoter act inconclusive, FLuc counter 19µM and NPC1 promoter act inconclusive.
`O=C(CCc1nc2ccccc2s1)OCc1ccccc1` gave ELG1 genotox inactive, Rab9 promoter act inactive, FLuc counter inactive, NPC1 promoter act inactive and SMN2 splice up inactive.
Screening CCOC(=O)CNc1c(-c2ccc(Cl)cc2)nc2cnccn12 returned ELG1 genotox inactive, Rab9 promoter act inactive, FLuc counter inactive, NPC1 promoter act inactive and SMN2 splice up inactive.
COc1cccc(-c2cc(C(=O)N/N=C/c3ccco3)c3ccccc3n2)c1 was read as ELG1 genotox inactive, Rab9 promoter act inactive, FLuc counter 3.4µM and NPC1 promoter act inactive.
Screening CCOC(=O)N1CCN(C(=O)c2ccc3[nH]c(C)c(C)c3c2)CC1 returned ELG1 genotox inactive.
For Cc1cc(OCC(=O)NC2CC(C)(C)NC(C)(C)C2)c2c(C)c(C)c(=O)oc2c1 the results were ELG1 genotox inconclusive, Rab9 promoter act inactive, FLuc counter inactive and NPC1 promoter act inactive.
`CCn1c(CSc2nc3ccccc3s2)nc2ccccc21` gave ELG1 genotox inactive, Rab9 promoter act inactive, FLuc counter 24µM, NPC1 promoter act inactive and SMN2 splice up inactive.
Cc1c(Br)c(C(=O)N2CCc3ccccc32)nn1C was read as ELG1 genotox inconclusive, Rab9 promoter act inconclusive, FLuc counter 21µM, NPC1 promoter act inactive and SMN2 splice up inconclusive.
`Cc1ccc2nc(C3CCCN(C(=O)NCc4ccccc4)C3)[nH]c2c1` (stereo not drawn) gave ELG1 genotox inactive, Rab9 promoter act inactive, FLuc counter inconclusive and NPC1 promoter act inactive.
Screening Nn1c(SCC(=O)Nc2nccs2)nnc1-c1cccnc1 returned ELG1 genotox inactive, Rab9 promoter act inactive and NPC1 promoter act inactive.
For CCOC(=O)c1c(C)[nH]c(N=Nc2cc(C(=O)O)cc(C(=O)O)c2)c1C the results were ELG1 genotox inactive, Rab9 promoter act inactive, FLuc counter 17µM and NPC1 promoter act inactive.
`Cc1cc(/C=C2/NC(=O)NC2=O)c(C)n1-c1ccncc1` gave ELG1 genotox inactive, Rab9 promoter act inactive, FLuc counter inactive, NPC1 promoter act inactive and SMN2 splice up inactive.
`O=C(C1CC(c2ccccc2O)=NO1)N1CCc2ccccc2C1` (stereo not drawn) gave ELG1 genotox inconclusive, Rab9 promoter act inactive, FLuc counter inconclusive, NPC1 promoter act inactive and SMN2 splice up inactive.
For CC(=O)c1ccc(NC(=O)Cn2cc(S(=O)(=O)Cc3cccc(Cl)c3)c3ccccc32)cc1 the results were FLuc counter inactive.
For O=C(Oc1ccccc1F)c1ccc2c(=O)n3c(nc2c1)CCC3 the results were ELG1 genotox inactive, Rab9 promoter act inactive, FLuc counter 15.1µM and NPC1 promoter act inactive.
Screening Cc1cccc(C)c1NC(=O)CN(C)C(=O)CC1Sc2ccccc2NC1=O (stereo not drawn) returned ELG1 genotox inactive, Rab9 promoter act inactive, FLuc counter inactive and NPC1 promoter act inactive.
For COC(=O)c1cc2c(s1)-c1ccccc1OC2 the results were ELG1 genotox inactive, Rab9 promoter act inactive, FLuc counter 23.9µM, NPC1 promoter act inactive and SMN2 splice up inactive.
COc1ccc(OC)c(-c2csc(NC(=O)CN3C(=O)NC4(CCCC4)C3=O)n2)c1 was read as ELG1 genotox inactive, Rab9 promoter act inactive, FLuc counter inactive and NPC1 promoter act inactive.
`COc1cccc(Nc2nnc(SCC(=O)Nc3sccc3C(N)=O)s2)c1` gave ELG1 genotox inactive, Rab9 promoter act inactive, FLuc counter 10.7µM, NPC1 promoter act inactive and SMN2 splice up inactive.
`CCCCc1cc(=O)oc2cc(OCC(=O)Nc3ccccn3)ccc12` gave ELG1 genotox 13µM, Rab9 promoter act 4.5µM, FLuc counter 21µM and NPC1 promoter act inconclusive.
`Cc1ccc(-n2cc(CN3CCN(C(=O)c4ncn[nH]4)CC3)c(-c3ccc(F)cc3)n2)cc1` gave ELG1 genotox inactive, Rab9 promoter act inactive, FLuc counter 9.53µM and NPC1 promoter act inactive.
Screening CCC(=O)n1nc(-c2ccc(Cl)cc2)nc1SC returned ELG1 genotox inconclusive, Rab9 promoter act inconclusive, FLuc counter inconclusive, NPC1 promoter act inactive and SMN2 splice up 13µM.
For COc1ccc2oc(=O)c(/C(C)=N/Nc3ccccc3)cc2c1 the results were ELG1 genotox inactive, Rab9 promoter act inactive, FLuc counter 24µM, NPC1 promoter act inactive and SMN2 splice up inactive.
For Cc1c2ccccc2nc2c(F)c(N(C)C)c(F)c(F)c12 the results were ELG1 genotox inconclusive, Rab9 promoter act inconclusive, FLuc counter 9.5µM, NPC1 promoter act inactive and SMN2 splice up inconclusive.
Screening O=C(Nc1cnn(C23CC4CC(CC(C4)C2)C3)c1)c1cc(-c2ccccc2)on1 returned ELG1 genotox inactive, Rab9 promoter act inactive, FLuc counter inactive, NPC1 promoter act inactive and SMN2 splice up inactive.
For COc1ccc(-c2cc(-c3ccccc3)nc3ncnn23)cc1 the results were ELG1 genotox inactive, Rab9 promoter act inactive, FLuc counter inactive, NPC1 promoter act inactive and SMN2 splice up inactive.
Screening CCOc1ccc(N2C=Nc3ccc(OCC)cc3C2)cc1 returned ELG1 genotox inactive, Rab9 promoter act inactive, FLuc counter inconclusive and NPC1 promoter act inactive.
Screening CCc1nc(-c2ccc(-c3ccc(OC)cc3)nc2OC)no1 returned ELG1 genotox inconclusive, Rab9 promoter act inconclusive, FLuc counter 21µM, NPC1 promoter act inconclusive and SMN2 splice up inconclusive.
Screening CC(C)c1ccc(/C=C/C(=O)N2CCCCCC2)cc1 returned ELG1 genotox inconclusive, Rab9 promoter act inactive, FLuc counter 15.1µM, NPC1 promoter act inactive and SMN2 splice up inactive.
O=C(/C=C/c1ccc2c(c1)OCO2)NC1CCCC1 was read as ELG1 genotox inactive, Rab9 promoter act inactive, FLuc counter 15µM and NPC1 promoter act inactive.

Bioassay records as filed in PubChem BioAssay.
